According to PubChem BioAssay (EPA / NIEHS):
Calls of active or inactive are those of the source. How the source made its calls: active means hit-call score of the fitted dose curve at least 0.9, where 1 is the maximum; inactive means score below 0.9.

How the values were obtained:
[1] = read-out: Urokinase-type plasminogen activator receptor (uPAR), PLAUR (gene 5329); assay: BSK_4H_uPAR: BioMAP Diversity Plus: 4H Assay for Urokinase-type plasminogen activator receptor (uPAR) Biomarker Activity (AID 2283030); details: primary human endothelial cells (HUVEC); actives raise or lower the signal
Outline: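 uPAR level read by ELISA on HUVEC cultures (BioMAP 4H) 24 h post-dosing, analyzed for gain or loss relative to DMSO. Parallel SRB staining assessed overt cytotoxicity.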

[2] = read-out: Vascular endothelial growth factor receptor 2 (Homo sapiens) (UniProt P35968); assay: BSK_4H_VEGFRII: BioMAP Diversity Plus: 4H Assay for Vascular endothelial growth factor receptor 2 (VEGFR2) Biomarker Activity (AID 2283031); details: primary human endothelial cells (HUVEC); actives raise or lower the signal;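 on AC50: cell-surface VEGFR2 protein level quantified by ELISA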
Outline: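 Measured by ELISA after 24 h of compound treatment: VEGFR2 on primary human umbilical vein endothelial cells, fitted in both directions relative to DMSO. Parallel cultures received SRB staining (560 nm) for overt cytotoxicity.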

[3] = read-out: Human Leukocyte Antigen - DR isotype (HLADR), HLA-DRA (gene 3122); assay: BSK_BE3C_HLADR: BioMAP Diversity Plus: BE3C Assay for Human Leukocyte Antigen - DR isotype (HLADR) Biomarker Activity (AID 2283032); details: primary human bronchial epithelial cells; actives raise or lower the signal
Outline: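 Cell-surface HLA-DR ELISA readout at 24 h after dosing in the BE3C primary human lung bronchial epithelial system; gain or loss of signal against DMSO, with parallel sulforhodamine B staining of total protein for overt cytotoxicity.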

[4] = read-out: Vascular cell adhesion molecule 1 (VCAM1), VCAM1 (gene 7412); assay: BSK_4H_VCAM1: BioMAP Diversity Plus: 4H Assay for Vascular cell adhesion molecule 1 (VCAM1) Biomarker Activity (AID 2283033); details: primary human endothelial cells (HUVEC); actives raise or lower the signal
Outline: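 VCAM-1 ELISA read 24 h after chemical dosing of HUVEC in the BioMAP 4H system, with gain or loss of signal fitted relative to DMSO. Parallel SRB staining (560 nm) checked overt cytotoxicity.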

[5] = read-out: Interferon-gamma inducible Protein 10 (IP10), CXCL10 (gene 3627); assay: BSK_BE3C_IP10: BioMAP Diversity Plus: BE3C Assay for Interferon-gamma inducible Protein 10 (IP10) Biomarker Activity (AID 2283034); details: primary human bronchial epithelial cells; actives raise or lower the signal
Outline: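 IP-10 quantified by ELISA in human primary bronchial epithelial cell cultures at 24 hours post-dosing. Gain or loss of signal fitted relative to DMSO; parallel SRB staining assessed overt cytotoxicity.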

[6] = read-out: Monokine induced gamma interferon (MIG), CXCL9 (gene 4283); assay: BSK_BE3C_MIG: BioMAP Diversity Plus: BE3C Assay for Monokine induced gamma interferon (MIG) Biomarker Activity (AID 2283035); details: primary human bronchial epithelial cells; actives raise or lower the signal
Outline: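 Dose cells (human primary bronchial epithelial), incubate 24 h, quantify MIG by ELISA, then fit concentration–response in both directions relative to DMSO control.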

[7] = read-out: Plasminogen activator inhibitor-1 (PAI1), SERPINE1 (gene 5054); assay: BSK_BE3C_PAI1: BioMAP Diversity Plus: BE3C Assay for Plasminogen activator inhibitor-1 (PAI1) Biomarker Activity (AID 2283037); details: primary human bronchial epithelial cells; actives raise or lower the signal
Outline: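 PAI-1 was measured by ELISA in human primary bronchial epithelial cultures 24 h after chemical dosing, with cytotoxicity checked by SRB total-protein staining in parallel cultures. Activity was fitted in both directions relative to DMSO.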

[8] = read-out: urokinase plasminogen activator (uPA), PLAU (gene 5328); assay: BSK_BE3C_uPA: BioMAP Diversity Plus: BE3C Assay for urokinase plasminogen activator (uPA) Biomarker Activity (AID 2283038); details: primary human bronchial epithelial cells; actives raise or lower the signal;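 further: uPA protein level quantified by ELISA in cell cultures; uPA read one day after compound addition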
Outline: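 ELISA for uPA on human primary bronchial epithelial cultures 24 h post-treatment, gain or loss against DMSO. Parallel SRB staining (0.1% after 10% TCA fixation, 560 nm) assessed overt cytotoxicity.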

[9] = read-out: Urokinase-type plasminogen activator receptor (uPAR), PLAUR (gene 5329); assay: BSK_BE3C_uPAR: BioMAP Diversity Plus: BE3C Assay for Urokinase-type plasminogen activator receptor (uPAR) Biomarker Activity (AID 2283039); details: primary human bronchial epithelial cells; actives raise or lower the signal;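 further: cells exposed to compound for one day before measurement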
Outline: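 uPAR levels were measured by ELISA after 24 h compound treatment of primary human bronchial epithelial cells, fitted in both directions relative to DMSO. Parallel SRB staining served as the cytotoxicity read-out.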

[10] = read-out: Interleukin-6 (IL6), IL6 (gene 3569); assay: BSK_CASM3C_IL6: BioMAP Diversity Plus: CASM3C Assay for Interleukin-6 (IL6) Biomarker Activity for (AID 2283040); details: primary human coronary artery smooth muscle cells; actives raise or lower the signal
[11] = read-out: Tissue plasminogen activator (tPA), PLAT (gene 5327); assay: BSK_BE3C_tPA: BioMAP Diversity Plus: BE3C Assay for Tissue plasminogen activator (tPA) Biomarker Activity (AID 2283041); details: primary human bronchial epithelial cells; actives raise or lower the signal;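 further: tPA level quantified by ELISA one day after compound addition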
Outline: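 tPA measured by ELISA 24 h after dosing human primary bronchial epithelial cells (BE3C system). Changes in either direction were fitted against DMSO. Parallel cultures were stained with SRB to flag overt cytotoxicity.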

[12] = read-out: Interleukin-8 (IL8), CXCL8 (gene 3576); assay: BSK_CASM3C_IL8: BioMAP Diversity Plus: CASM3C Assay for Interleukin-8 (IL8) Biomarker Activity (AID 2283042); details: primary human coronary artery smooth muscle cells; actives raise or lower the signal;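 further: IL-8 protein level quantified by ELISA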
[13] = read-out: Human Leukocyte Antigen - DR isotype (HLADR), HLA-DRA (gene 3122); assay: BSK_CASM3C_HLADR: BioMAP Diversity Plus: CASM3C Assay for Human Leukocyte Antigen - DR isotype (HLADR) Biomarker Activity (AID 2283043); details: primary human coronary artery smooth muscle cells; actives raise or lower the signal;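 further: cell-surface HLA-DR protein level quantified by ELISA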
[14] = read-out: Macrophage colony-stimulating factor (MCSF), CSF1 (gene 1435); assay: BSK_CASM3C_MCSF: BioMAP Diversity Plus: CASM3C Assay for Macrophage colony-stimulating factor (MCSF) Biomarker Activity (AID 2283044); details: primary human coronary artery smooth muscle cells; actives raise or lower the signal;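 further: M-CSF protein amount quantified by ELISA after 24 h exposure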
[15] = read-out: Low-density lipoprotein receptor (LDLR), LDLR (gene 3949); assay: BSK_CASM3C_LDLR: BioMAP Diversity Plus: CASM3C Assay for Low-density lipoprotein receptor (LDLR) Biomarker Activity (AID 2283045); details: primary human coronary artery smooth muscle cells; actives raise or lower the signal;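 further: LDLR protein level on the cell surface quantified by ELISA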
[16] = read-out: Monocyte Chemoattractant Protein-1 (MCP1), CCL2 (gene 6347); assay: BSK_CASM3C_MCP1: BioMAP Diversity Plus: CASM3C Assay for Monocyte Chemoattractant Protein-1 (MCP1) Biomarker Activity (AID 2283046); details: primary human coronary artery smooth muscle cells; actives raise or lower the signal;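 further: MCP-1 level quantified by ELISA 24 h after dosing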
[17] = BSK_CASM3C_Proliferation: Cell Proliferation Assessment in the BioMAP Diversity Plus: CASM3C Assay (AID 2283047); details: primary human coronary artery smooth muscle cells;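 further: sulforhodamine B total protein stain as relative cell number at 560 nm; sub-confluent cells exposed 48 h before staining; fitted both ways against DMSO so gain or loss of cell number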
[18] = read-out: Monokine induced gamma interferon (MIG), CXCL9 (gene 4283); assay: BSK_CASM3C_MIG: BioMAP Diversity Plus: CASM3C Assay for Monokine induced gamma interferon (MIG) Biomarker Activity (AID 2283048); details: primary human coronary artery smooth muscle cells; actives raise or lower the signal;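 further: MIG protein level measured by ELISA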
[19] = read-out: serum amyloid A (SAA), SAA1 (gene 6288); assay: BSK_CASM3C_SAA: BioMAP Diversity Plus: CASM3C Assay for serum amyloid A (SAA) Biomarker Activity (AID 2283049); details: primary human coronary artery smooth muscle cells; actives raise or lower the signal;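 further: SAA protein level quantified by ELISA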
[20] = read-out: Transforming growth factor beta 1 (TGFb1), TGFB1 (gene 7040); assay: BSK_BE3C_TGFb1: BioMAP Diversity Plus: BE3C Assay for Transforming growth factor beta 1 (TGFb1) Biomarker Activity (AID 2283036;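 further: TGF-b1 protein level measured by ELISA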); details: primary human bronchial epithelial cells; actives raise or lower the signal
Outline: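 ELISA readout of TGF-b1 from human lung bronchial epithelial primary cells, taken 24 h post-treatment. Gain or loss of signal fitted relative to DMSO baseline, with parallel SRB staining for overt cytotoxicity.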

Measured: AC50

CCOC(=O)C(O)(c1ccc(Cl)cc1)c1ccc(Cl)cc1
active: [1] 31.3 µM | [2] 27.9 µM | [4] 30.7 µM | [5] 31.1 µM | [7] 14.7 µM | [17] 30 µM
not listed: [20]
inactive: all other assays above

Sc1ccccc1
not listed: [20]
inactive: all other assays above

CC(C)(O)C(=O)Nc1ccc([N+](=O)[O-])c(C(F)(F)F)c1
active: [5] 24.6 µM | [10] 29.1 µM
not listed: [3]
inactive: all other assays above

CCOP(=S)(OCC)SCSC(C)(C)C
active: [14] 2.51 µM
not listed: [3]
inactive: all other assays above

Cc1cccc([N+](=O)[O-])c1
not listed: [2] | [3]
inactive: all other assays above

Cc1cc(-c2ccc(N)c(C)c2)ccc1N
not listed: [3]
inactive: all other assays above
